Experiments:
Experiment in all cases: DAPPL (digital affinity profiling via proximity ligation, sequencing); 10 mM Tris-HCl pH 7.5, 50 mM NaCl, 1 mM DTT, 4% glycerol, room temperature, 30 min; GST-TFs on glutathione beads, 16-mer random dsDNA library, 0.1% formaldehyde crosslink after washing; high values mean tight binding
Conditions in all cases: protein: recombinant; tags: N-terminal GST; dsDNA, one strand shown
FLI1 = target: T1, FLI1 (Homo sapiens, UniProt Q01543 1-452)
T1 sequence: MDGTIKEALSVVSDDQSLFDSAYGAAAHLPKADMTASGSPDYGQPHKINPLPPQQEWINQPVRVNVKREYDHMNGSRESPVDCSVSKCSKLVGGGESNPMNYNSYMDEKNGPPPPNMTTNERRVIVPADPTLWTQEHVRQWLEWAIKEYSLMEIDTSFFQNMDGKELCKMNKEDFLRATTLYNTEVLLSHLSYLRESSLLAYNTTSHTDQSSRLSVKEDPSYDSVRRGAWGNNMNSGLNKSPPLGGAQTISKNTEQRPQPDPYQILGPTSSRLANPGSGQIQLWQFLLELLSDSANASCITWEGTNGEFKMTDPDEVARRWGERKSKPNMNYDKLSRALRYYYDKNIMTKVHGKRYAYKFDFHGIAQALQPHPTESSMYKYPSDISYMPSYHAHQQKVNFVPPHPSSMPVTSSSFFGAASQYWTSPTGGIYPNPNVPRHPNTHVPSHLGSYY
How it was run: (§1)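 After expression in yeast as GST fusions, human transcription factors were bound to glutathione beads, DNA-barcoded and mixed with a tag-only sample. The pools were incubated with 200 nmole of a 16-mer random double-stranded DNA library in Tris/NaCl/DTT/glycerol buffer (30 min, room temperature), washed and crosslinked with 0.1% formaldehyde. Proximity ligation with BsaI/T4 ligase ran for 1 h at 37 °C, before PCR amplification and sequencing on an Illumina NextSeq500. Binding signal is a hexamer's read frequency for a factor divided by its frequency for the tag-only sample.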

ELK1 = target: T2, ELK1 (Homo sapiens, UniProt P19419 1-428)
T2 sequence: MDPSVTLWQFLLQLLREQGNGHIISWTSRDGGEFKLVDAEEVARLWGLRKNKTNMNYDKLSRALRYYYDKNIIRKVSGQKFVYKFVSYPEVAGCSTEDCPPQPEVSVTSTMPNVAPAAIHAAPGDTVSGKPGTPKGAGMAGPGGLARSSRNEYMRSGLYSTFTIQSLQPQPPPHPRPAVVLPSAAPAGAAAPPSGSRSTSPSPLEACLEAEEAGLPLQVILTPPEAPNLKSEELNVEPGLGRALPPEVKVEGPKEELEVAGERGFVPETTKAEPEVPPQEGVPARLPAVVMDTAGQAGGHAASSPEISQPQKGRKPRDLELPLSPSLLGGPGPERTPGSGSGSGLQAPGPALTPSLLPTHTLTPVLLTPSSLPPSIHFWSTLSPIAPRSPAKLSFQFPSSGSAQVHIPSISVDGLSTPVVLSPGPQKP
How it was run: as §1

GABPA = target: T3, GABPA (Homo sapiens, UniProt Q06546 1-454)
T3 sequence: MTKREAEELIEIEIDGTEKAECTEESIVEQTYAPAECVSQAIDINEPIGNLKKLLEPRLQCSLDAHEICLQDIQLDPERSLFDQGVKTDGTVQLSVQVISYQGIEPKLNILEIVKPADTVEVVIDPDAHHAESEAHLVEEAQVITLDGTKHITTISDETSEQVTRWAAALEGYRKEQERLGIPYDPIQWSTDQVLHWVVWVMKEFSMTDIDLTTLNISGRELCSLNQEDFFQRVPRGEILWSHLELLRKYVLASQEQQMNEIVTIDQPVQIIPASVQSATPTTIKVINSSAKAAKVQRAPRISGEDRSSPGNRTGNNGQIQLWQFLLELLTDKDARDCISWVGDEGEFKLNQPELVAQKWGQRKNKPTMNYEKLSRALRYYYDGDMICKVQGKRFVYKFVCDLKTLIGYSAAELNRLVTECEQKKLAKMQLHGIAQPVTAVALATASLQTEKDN
How it was run: as §1

ERG = target: T4, ERG (Homo sapiens, UniProt P11308 1-479)
T4 sequence: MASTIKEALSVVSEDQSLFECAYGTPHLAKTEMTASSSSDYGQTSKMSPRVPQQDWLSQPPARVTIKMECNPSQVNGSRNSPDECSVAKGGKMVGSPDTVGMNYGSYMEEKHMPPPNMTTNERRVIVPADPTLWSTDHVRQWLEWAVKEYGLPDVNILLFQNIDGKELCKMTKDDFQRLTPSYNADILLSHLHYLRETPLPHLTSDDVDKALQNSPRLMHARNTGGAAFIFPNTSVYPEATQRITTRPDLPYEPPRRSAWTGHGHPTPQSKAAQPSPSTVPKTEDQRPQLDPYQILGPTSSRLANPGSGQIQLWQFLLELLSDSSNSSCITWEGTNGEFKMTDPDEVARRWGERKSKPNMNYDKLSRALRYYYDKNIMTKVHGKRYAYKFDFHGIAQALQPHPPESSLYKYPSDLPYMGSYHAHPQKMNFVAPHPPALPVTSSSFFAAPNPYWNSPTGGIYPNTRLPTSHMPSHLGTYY
How it was run: as §1

ELF1 = ELF1 (Homo sapiens, UniProt P32519 1-619)
How it was run: as §1

EHF = target: T5, EHF (Homo sapiens, UniProt Q9NZC4 1-300)
T5 sequence: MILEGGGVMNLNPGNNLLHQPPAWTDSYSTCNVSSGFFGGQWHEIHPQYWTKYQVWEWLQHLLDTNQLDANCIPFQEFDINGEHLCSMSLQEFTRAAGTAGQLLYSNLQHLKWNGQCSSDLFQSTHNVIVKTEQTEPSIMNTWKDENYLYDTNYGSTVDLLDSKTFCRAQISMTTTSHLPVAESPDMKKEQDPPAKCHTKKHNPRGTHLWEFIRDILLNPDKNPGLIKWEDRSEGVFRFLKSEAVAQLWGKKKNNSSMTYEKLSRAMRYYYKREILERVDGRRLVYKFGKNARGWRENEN
How it was run: as §1

SPI1 = SPI1 (Homo sapiens, UniProt P17947 1-270)
How it was run: as §1

SPIB = SPIB (Homo sapiens, UniProt Q01892 1-262)
How it was run: as §1

ELK3 = target: T6, ELK3 (Homo sapiens, UniProt P41970 1-407)
T6 sequence: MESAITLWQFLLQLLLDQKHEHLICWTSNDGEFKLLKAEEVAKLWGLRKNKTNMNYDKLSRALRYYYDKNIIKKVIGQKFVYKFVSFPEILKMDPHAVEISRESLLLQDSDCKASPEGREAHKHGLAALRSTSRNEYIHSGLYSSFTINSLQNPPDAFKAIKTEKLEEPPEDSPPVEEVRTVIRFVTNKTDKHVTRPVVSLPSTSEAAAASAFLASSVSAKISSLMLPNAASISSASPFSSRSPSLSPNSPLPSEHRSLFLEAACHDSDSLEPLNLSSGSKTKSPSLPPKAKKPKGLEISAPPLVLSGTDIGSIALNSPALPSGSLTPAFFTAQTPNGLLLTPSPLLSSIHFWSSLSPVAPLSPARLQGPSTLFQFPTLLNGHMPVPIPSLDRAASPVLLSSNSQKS
How it was run: as §1

FEV = target: T7, FEV (Homo sapiens, UniProt Q99581 1-238)
T7 sequence: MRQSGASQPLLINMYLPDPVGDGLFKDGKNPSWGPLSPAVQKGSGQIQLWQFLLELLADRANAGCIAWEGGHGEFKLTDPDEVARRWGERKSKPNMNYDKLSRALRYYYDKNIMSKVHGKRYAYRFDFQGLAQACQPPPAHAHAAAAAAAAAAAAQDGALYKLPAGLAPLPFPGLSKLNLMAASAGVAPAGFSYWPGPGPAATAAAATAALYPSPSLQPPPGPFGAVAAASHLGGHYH
How it was run: as §1

ETV5 = ETV5 (Homo sapiens, UniProt P41161 1-510)
How it was run: as §1

SPIC = target: T8, SPIC (Homo sapiens, UniProt Q8N5J4 1-248)
T8 sequence: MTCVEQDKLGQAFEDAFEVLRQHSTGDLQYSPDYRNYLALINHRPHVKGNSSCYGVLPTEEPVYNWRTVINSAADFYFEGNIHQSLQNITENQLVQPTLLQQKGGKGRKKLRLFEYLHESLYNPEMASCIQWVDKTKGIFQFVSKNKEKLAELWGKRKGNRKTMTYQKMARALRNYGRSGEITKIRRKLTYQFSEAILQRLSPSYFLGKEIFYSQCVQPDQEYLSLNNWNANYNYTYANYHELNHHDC
How it was run: as §1

ELF4 = ELF4 (Homo sapiens, UniProt Q99607 1-663)
How it was run: as §1

ETV1 = ETV1 (Homo sapiens, UniProt P50549 1-477)
How it was run: as §1

ETV3L = target: T9, ETV3L (Homo sapiens, UniProt Q6ZN32 1-361)
T9 sequence: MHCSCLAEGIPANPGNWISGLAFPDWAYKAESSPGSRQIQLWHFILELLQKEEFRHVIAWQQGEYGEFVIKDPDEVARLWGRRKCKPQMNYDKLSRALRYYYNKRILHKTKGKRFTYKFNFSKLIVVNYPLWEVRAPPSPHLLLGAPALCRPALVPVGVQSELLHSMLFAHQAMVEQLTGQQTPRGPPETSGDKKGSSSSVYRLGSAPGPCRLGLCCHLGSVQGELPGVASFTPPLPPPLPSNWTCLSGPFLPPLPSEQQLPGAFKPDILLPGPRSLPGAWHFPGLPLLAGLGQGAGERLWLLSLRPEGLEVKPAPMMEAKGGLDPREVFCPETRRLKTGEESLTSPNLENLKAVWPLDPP
How it was run: as §1

ETS2 = target: T10, ETS2 (Homo sapiens, UniProt P15036 1-469)
T10 sequence: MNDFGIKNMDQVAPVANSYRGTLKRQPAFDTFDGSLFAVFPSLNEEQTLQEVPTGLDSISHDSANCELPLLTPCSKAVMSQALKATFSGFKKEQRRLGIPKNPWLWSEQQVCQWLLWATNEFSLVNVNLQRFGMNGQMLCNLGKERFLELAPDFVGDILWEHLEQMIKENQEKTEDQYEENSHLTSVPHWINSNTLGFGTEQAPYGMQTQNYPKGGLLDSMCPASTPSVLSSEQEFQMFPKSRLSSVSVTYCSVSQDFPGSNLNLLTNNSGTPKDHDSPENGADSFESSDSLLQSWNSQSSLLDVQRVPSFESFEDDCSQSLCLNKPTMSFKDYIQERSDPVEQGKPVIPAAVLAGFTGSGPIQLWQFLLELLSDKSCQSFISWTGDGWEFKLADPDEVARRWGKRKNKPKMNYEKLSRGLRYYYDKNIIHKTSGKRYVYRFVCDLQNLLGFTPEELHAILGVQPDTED
How it was run: as §1

SPDEF = target: T11, SPDEF (Homo sapiens, UniProt O95238 1-335)
T11 sequence: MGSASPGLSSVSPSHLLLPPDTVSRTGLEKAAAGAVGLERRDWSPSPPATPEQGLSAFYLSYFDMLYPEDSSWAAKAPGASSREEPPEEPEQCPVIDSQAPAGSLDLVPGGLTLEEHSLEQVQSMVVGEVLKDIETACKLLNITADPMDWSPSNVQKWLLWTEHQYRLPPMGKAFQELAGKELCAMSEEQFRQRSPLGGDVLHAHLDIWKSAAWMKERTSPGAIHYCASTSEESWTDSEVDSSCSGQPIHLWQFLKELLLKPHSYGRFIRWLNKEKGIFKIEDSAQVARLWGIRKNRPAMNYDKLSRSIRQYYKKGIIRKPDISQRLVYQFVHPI
How it was run: as §1

ETV3 = target: T12, ETV3 (Homo sapiens, UniProt P41162-2 1-143)
T12 sequence: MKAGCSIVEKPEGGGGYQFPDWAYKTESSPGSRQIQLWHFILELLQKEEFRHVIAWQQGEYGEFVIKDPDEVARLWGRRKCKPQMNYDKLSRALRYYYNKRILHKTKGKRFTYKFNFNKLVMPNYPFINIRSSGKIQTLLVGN
How it was run: as §1

ETV6 = ETV6 (Homo sapiens, UniProt P41212 1-452)
How it was run: as §1

ETV6, sequence (P41212 whole entry): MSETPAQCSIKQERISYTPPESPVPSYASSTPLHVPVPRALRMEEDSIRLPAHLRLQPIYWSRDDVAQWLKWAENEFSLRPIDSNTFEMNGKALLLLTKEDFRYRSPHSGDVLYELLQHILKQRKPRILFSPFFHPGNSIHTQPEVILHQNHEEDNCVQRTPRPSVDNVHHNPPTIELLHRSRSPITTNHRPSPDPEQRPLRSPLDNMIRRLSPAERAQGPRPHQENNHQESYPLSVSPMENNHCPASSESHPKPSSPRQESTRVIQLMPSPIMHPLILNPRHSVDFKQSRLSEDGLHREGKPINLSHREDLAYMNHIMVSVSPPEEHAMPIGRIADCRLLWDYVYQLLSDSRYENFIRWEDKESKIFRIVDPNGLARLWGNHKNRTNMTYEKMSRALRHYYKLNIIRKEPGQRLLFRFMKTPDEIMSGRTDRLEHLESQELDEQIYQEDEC
ETV5, sequence (P41161 whole entry): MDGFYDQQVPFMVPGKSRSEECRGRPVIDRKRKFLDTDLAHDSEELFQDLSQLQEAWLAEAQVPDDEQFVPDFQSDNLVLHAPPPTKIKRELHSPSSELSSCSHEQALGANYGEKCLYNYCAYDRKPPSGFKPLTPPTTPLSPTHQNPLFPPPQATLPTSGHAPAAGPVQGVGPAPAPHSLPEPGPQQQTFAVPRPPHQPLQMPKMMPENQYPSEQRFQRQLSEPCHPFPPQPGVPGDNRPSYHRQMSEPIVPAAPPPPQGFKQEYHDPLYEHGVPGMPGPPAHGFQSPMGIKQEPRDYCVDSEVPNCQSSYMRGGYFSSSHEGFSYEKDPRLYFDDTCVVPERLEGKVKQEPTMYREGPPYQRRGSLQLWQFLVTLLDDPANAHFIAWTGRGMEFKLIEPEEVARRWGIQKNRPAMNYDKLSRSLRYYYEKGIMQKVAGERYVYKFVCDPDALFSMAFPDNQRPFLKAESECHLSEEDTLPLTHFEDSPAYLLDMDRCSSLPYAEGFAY
ELF4, sequence (Q99607 whole entry): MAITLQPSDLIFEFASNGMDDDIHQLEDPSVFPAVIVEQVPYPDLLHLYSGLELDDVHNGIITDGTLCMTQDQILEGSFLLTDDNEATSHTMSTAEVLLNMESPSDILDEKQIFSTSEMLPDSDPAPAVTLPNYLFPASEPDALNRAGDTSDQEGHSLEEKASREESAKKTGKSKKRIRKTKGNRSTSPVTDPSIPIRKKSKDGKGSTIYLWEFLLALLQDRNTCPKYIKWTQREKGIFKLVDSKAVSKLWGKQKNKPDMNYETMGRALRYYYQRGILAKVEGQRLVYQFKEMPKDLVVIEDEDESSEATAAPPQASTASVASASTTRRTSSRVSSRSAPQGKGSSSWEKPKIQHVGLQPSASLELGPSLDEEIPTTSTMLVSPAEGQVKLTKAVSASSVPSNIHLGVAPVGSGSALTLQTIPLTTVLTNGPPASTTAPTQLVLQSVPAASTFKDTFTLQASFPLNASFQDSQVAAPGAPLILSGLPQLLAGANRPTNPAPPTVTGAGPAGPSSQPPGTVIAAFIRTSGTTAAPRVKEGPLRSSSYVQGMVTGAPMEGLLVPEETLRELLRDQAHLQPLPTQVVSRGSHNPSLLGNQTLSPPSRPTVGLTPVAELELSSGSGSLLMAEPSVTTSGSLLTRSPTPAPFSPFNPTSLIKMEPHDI
ETV1, sequence (P50549 whole entry): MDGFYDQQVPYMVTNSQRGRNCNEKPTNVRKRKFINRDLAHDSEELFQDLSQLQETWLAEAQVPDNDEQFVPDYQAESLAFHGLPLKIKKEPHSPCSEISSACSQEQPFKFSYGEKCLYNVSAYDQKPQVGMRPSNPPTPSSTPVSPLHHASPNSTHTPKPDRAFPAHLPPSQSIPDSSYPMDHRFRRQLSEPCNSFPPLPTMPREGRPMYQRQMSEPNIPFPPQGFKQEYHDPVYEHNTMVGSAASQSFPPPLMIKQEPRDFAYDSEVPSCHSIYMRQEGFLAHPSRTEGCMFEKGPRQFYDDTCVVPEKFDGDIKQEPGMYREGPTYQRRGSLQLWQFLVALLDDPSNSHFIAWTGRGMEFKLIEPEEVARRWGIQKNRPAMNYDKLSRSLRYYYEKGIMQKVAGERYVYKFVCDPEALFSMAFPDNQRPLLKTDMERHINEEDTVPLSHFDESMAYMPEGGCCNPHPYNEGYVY
SPIB, sequence (Q01892 whole entry): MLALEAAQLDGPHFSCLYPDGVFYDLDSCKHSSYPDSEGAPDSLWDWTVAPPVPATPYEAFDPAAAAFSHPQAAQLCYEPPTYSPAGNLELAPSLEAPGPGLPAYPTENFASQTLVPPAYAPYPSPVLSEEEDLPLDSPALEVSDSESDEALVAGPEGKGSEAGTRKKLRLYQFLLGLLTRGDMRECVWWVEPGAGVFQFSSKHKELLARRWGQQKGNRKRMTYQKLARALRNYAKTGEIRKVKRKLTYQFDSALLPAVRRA
ELF1, sequence (P32519 whole entry): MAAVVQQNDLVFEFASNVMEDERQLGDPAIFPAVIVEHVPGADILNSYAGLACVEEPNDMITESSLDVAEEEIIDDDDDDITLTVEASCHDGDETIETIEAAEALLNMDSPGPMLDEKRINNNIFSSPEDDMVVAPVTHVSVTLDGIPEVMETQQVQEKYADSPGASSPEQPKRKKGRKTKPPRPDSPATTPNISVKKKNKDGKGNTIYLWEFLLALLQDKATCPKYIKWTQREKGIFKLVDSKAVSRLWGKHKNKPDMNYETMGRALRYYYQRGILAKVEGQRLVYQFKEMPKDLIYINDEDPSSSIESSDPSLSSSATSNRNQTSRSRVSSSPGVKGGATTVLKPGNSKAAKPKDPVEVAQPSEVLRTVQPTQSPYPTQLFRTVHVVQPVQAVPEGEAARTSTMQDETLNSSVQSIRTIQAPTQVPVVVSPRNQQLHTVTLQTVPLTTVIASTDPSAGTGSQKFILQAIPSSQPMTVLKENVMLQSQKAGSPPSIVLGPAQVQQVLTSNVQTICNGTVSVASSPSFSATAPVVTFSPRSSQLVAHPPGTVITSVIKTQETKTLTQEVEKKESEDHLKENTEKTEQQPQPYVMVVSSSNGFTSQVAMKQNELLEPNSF

TTGCCG
binding signal (FLI1): 1.2 fold enrichment (6-mer frequency, TF over GST control) | binding signal (ELK1): 1.14 fold enrichment (6-mer frequency, TF over GST control) | binding signal (GABPA): 1.16 fold enrichment (6-mer frequency, TF over GST control) | binding signal (ERG): 1.04 fold enrichment (6-mer frequency, TF over GST control) | binding signal (ELF1): 1.03 fold enrichment (6-mer frequency, TF over GST control) | binding signal (EHF): 1.19 fold enrichment (6-mer frequency, TF over GST control) | binding signal (SPI1): 1.12 fold enrichment (6-mer frequency, TF over GST control) | binding signal (SPIB): 1.12 fold enrichment (6-mer frequency, TF over GST control) | binding signal (ELK3): 1.07 fold enrichment (6-mer frequency, TF over GST control) | binding signal (FEV): 1.12 fold enrichment (6-mer frequency, TF over GST control) | binding signal (ETV5): 1.12 fold enrichment (6-mer frequency, TF over GST control) | binding signal (SPIC): 1.08 fold enrichment (6-mer frequency, TF over GST control) | binding signal (ELF4): 1.12 fold enrichment (6-mer frequency, TF over GST control) | binding signal (ETV1): 1.09 fold enrichment (6-mer frequency, TF over GST control) | binding signal (ETV3L): 1.11 fold enrichment (6-mer frequency, TF over GST control) | binding signal (ETS2): 1.12 fold enrichment (6-mer frequency, TF over GST control) | binding signal (SPDEF): 1.13 fold enrichment (6-mer frequency, TF over GST control) | binding signal (ETV3): 1.1 fold enrichment (6-mer frequency, TF over GST control) | binding signal (ETV6): 1.08 fold enrichment (6-mer frequency, TF over GST control)

— article PMC7862700, “An all-to-all approach to the identification of sequence-specific readers for epigenetic DNA modifications on cytosine”
